Screening data as filed in PubChem BioAssay.
This is a sample that favours compounds with a hit; in the whole collection about 2.4% have one here.
Rango dissoc inh: inhibition of RanGTP-driven Rango-importin beta dissociation. O95149+P62826. Biochemical FRET Rango-importin beta, RanGTP-induced dissociation. Potency, µM (top dose mostly 46.1 µM). 340,000 tested, 0.071% active; calls by dose curve; further: nearly all actives have a fitted effect of over 45% in size
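Rango FRET biosensor (snurportin-1 IBB flanked by N-terminal EYFP and C-terminal CFP10) at 0.1 uM, with 0.25 uM importin beta in PBS, 1mM DTT, 0.02% Tween-20, 0.1% BSA. 0.6 uM Ran, 2mM GTP and 0.2 uM RCC1 were then added for 45 min at room temperature. Inhibition read as loss of FRET rise.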
TDP1 inh: blocks human tyrosyl-DNA phosphodiesterase 1. recombinant TDP1, AlphaScreen DNA substrate cleavage. Potency, µM (doses to about 130 µM), hits mostly inhibitors. 350,000 tested, 0.28% active; further: nearly all actives have a fitted effect of over 40% in size
Target sequence (Q9NUW8 whole entry, looked up): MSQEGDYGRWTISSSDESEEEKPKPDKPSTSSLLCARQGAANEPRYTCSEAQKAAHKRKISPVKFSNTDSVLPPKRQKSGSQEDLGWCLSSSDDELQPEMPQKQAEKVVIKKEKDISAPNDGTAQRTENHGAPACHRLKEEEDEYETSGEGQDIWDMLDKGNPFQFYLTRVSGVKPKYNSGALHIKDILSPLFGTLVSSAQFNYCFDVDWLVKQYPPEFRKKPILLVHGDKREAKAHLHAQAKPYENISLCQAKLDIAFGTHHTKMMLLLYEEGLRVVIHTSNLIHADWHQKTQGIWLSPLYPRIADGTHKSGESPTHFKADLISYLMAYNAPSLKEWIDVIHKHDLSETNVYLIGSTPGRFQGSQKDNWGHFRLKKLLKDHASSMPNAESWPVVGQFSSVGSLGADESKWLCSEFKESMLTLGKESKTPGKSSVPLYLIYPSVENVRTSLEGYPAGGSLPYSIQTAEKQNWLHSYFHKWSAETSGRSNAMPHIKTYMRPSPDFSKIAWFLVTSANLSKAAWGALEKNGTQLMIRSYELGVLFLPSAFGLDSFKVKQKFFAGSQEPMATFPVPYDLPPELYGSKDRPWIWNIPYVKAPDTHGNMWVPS
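Signal: AlphaScreen proximity between streptavidin donor and anti-FITC acceptor beads on intact substrate. Reaction: Tdp1 1 nM, substrate 15 nM final, 5 min RT after 15 min compound preincubation.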
12-LOX inh: ALOX12 (human) lipoxygenase inhibition; P18054; purified 12hLO, xylenol orange hydroperoxide absorbance; Potency, µM (titrated, usually from 108 µM), most hits filed as inhibitors; 580,000 tested, 1.1% active
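Purified human 12hLO (150 nM final) in 25 mM Hepes, 0.01% Triton X-100, pH 7.0 was preincubated 15 min at room temperature with compound. Then 40 uM arachidonic acid was added, 30 min. Hydroperoxide was read by Fe-XO absorbance ratio 573/405 nm.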
PTAP TSG101 blk: blocks PTAP/TSG101 interaction to inhibit HIV-1 budding; AID 493005; Fluorescence polarization, FITC-PTAP peptide / Tsg101 binding; Potency, µM (highest dose often 115 µM), usual class: inhibitors; Q99816; 340,000 tested, under 10 active; active means well fitted inhibition curve with a large enough effect in the main read-out, with a control signal flat, not every such curve was filed as active; inconclusive means small, poorly fitted or top-dose-only effect, or effect the other way, or a change in a side signal; inactive means no such curve, though single readings can be large or run the other way
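Tsg101 binding domain (10 uM final) was mixed with compound and a FITC-labeled PTAP peptide (50 nM final) in HEPES pH 7.5 buffer with NaCl, Tween 20, EDTA and TCEP; fluorescence polarization was read after 20 min at r.t.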
Rango-impB inh: inhibitors of Rango-importin beta complex formation. Q14974. Rango CFP/YFP FRET sensor + importin beta, 45 min. Potency, µM (top dose mostly 92.2 µM). 340,000 tested, 0.031% active; calls by dose curve; further: nearly all actives have a fitted effect of over 15% in size
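Inhibition scored from the CFP 486 nm/YFP 530 nm FRET ratio 45 min after adding 0.125 microM importin beta to 50 nM Rango biosensor preincubated 5 min with compound (room temperature, PBS with DTT, Tween-20, BSA). No-importin wells as positive control.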
ClpP mod: qHTS Assay for Activators of ClpP; purified B. subtilis ClpP, FRET peptide cleavage, 20 min; Potency, µM (doses to about 57.5 µM); 340,000 tested, 1.9% active; AID 651965, 2013; active means well fitted falling curve with a large enough effect; inconclusive means small, poorly fitted or top-dose-only effect; inactive means no such curve, though single readings can be large or run the other way; further: the source files actives as falling curves though it sought activators and does not explain the sign; nearly all actives have a fitted effect of over 65% in size
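FRET quenching reversal measured ClpP activation: 10 microg/mL B. subtilis ClpP at pH 8 with the FRET-FV decapeptide, read at 430 nm after 320 nm excitation. The 20-min minus 0-min signal was scaled between DMSO/no-enzyme wells and ADEP (5.8 microM final).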
Large screens that a line does not name were inactive. Unless noted, the call rests on the fitted dose curve; in most records, active means well fitted curve in the direction sought with a large enough effect; inconclusive means small, poorly fitted or top-dose-only effect, or another doubt; inactive means no such curve, though single readings can be large; an effect the other way counts as inactive or inconclusive.

CCOc1ccc(Cn2c(-c3ccc(OCC)c(OC)c3)nc3ccccc32)cc1OC	none (no result: Rango dissoc inh, PTAP TSG101 blk, Rango-impB inh)
Cc1cc(OC(=O)c2cc(Br)ccc2Cl)c([N+](=O)[O-])c(=O)[nH]1	12-LOX inh 35µM (no result: TDP1 inh)
Cc1nc(N2CCC(NC(=O)C(C)c3ccccc3)CC2)cc(C(F)(F)F)n1 (configuration not stated)	none (no result: Rango dissoc inh, TDP1 inh, PTAP TSG101 blk, Rango-impB inh, ClpP mod)
Cc1noc(N)c1C(=O)OC(C)C(=O)NC1CC1 (configuration not stated)	none (no result: Rango dissoc inh, TDP1 inh, PTAP TSG101 blk, Rango-impB inh, ClpP mod)
CCOC(=O)c1c(NC(=O)Cn2nnc(-c3ccc(Cl)cc3)n2)sc(C)c1C	ClpP mod 25µM
CCn1c2c(c(=O)n1-c1ccccc1)CCN(CCCc1ccccc1)C2	12-LOX inh 28µM (no result: Rango dissoc inh, TDP1 inh, PTAP TSG101 blk, Rango-impB inh, ClpP mod)
Cc1cccc(NC(=O)Nc2ccc(F)c(Cl)c2)n1	none (no result: Rango dissoc inh, TDP1 inh, PTAP TSG101 blk, Rango-impB inh, ClpP mod)
CCN1C(=O)/C(=C/c2cnn(CC)c2C)SC1=S	none
CCC(C)c1ccc(NC(=S)NCCn2cc(Cl)cn2)cc1 (configuration not stated)	12-LOX inh 35µM
COC[C@@H]1CN(C(=O)c2ccc(C#N)cc2)C[C@H]1c1ccncc1	none (no result: Rango dissoc inh, TDP1 inh, PTAP TSG101 blk, Rango-impB inh, ClpP mod)
Cc1ccc(-c2cc(C(=O)Nc3ccc(C(N)=O)cc3)c3ccccc3n2)o1	12-LOX inh 7.9µM (no result: Rango dissoc inh, TDP1 inh, PTAP TSG101 blk, Rango-impB inh, ClpP mod)
CCc1cc(=O)oc2cc(OCC(=O)Nc3cc(C)on3)ccc12	none (no result: Rango dissoc inh, TDP1 inh, PTAP TSG101 blk, Rango-impB inh, ClpP mod)
CC(C)CN(C(=O)CCC(=O)OCC(=O)N(C)c1ccccc1)c1c(N)n(CC(C)C)c(=O)[nH]c1=O	ClpP mod 28µM (no result: TDP1 inh)
Fc1ccc(-c2cc(-c3cccs3)cc(-c3ccccc3)n2)cc1	ClpP mod 28µM
Cc1ccc(C)c(S(=O)(=O)Nc2ccccc2C(=O)Nc2cc(C)on2)c1	ClpP mod 16µM
O=S(=O)(O)c1cc(O)c(N=Nc2ccc(O)cc2O)c2ccccc12	12-LOX inh 8.9µM, Rango-impB inh inconclusive (no result: TDP1 inh, ClpP mod)
Cc1noc2c(N3CC(O)C3)cc(-c3ccc(F)cc3)nc12	none (no result: Rango dissoc inh, TDP1 inh, PTAP TSG101 blk, Rango-impB inh, ClpP mod)
Cc1ccc(N2C=Nc3ccc(C)c4nc(C)cc2c34)cc1	Rango dissoc inh inconclusive, Rango-impB inh inconclusive, ClpP mod 22.4µM
COc1cc2ncnc(Nc3ccc(Cl)cc3F)c2cc1OC	12-LOX inh 20µM (no result: Rango dissoc inh, PTAP TSG101 blk, Rango-impB inh, ClpP mod)
S=C(NCCSc1ccc(Cl)cc1)Nc1ccc(Nc2ccccc2)cc1	12-LOX inh 35µM (no result: Rango dissoc inh, TDP1 inh, PTAP TSG101 blk, Rango-impB inh, ClpP mod)
CCCc1cc(=O)oc2cc(OCC(=O)N(CC)CC)ccc12	none (no result: Rango dissoc inh, TDP1 inh, PTAP TSG101 blk, Rango-impB inh, ClpP mod)
CN(Cc1ccno1)Cc1cn(C)nc1-c1ccc(C2CCCCC2)cc1	none (no result: Rango dissoc inh, TDP1 inh, PTAP TSG101 blk, Rango-impB inh, ClpP mod)
O=C(C1CC1)N1CCCCC1c1nc(C2CCOCC2)n[nH]1 (configuration not stated)	none (no result: Rango dissoc inh, TDP1 inh, PTAP TSG101 blk, Rango-impB inh, ClpP mod)
OCc1ccccc1-c1nc(NCc2ccccc2)nc2ccsc12	12-LOX inh 14.1µM (no result: Rango dissoc inh, TDP1 inh, PTAP TSG101 blk, Rango-impB inh)
Cc1cc2c(cc1C)CSC(c1c(O)ccc3cc(Br)ccc13)SC2	12-LOX inh 0.79µM (no result: Rango dissoc inh, TDP1 inh, PTAP TSG101 blk, Rango-impB inh, ClpP mod)
Cc1c(C(=O)OC(C)C)sc(N)c1C#N	none (no result: Rango dissoc inh, TDP1 inh, PTAP TSG101 blk, Rango-impB inh, ClpP mod)
COc1ccc(-c2cc(C)no2)cc1S(=O)(=O)CCC(=O)Nc1ccc(C)c(C)c1	none (no result: Rango dissoc inh, TDP1 inh, PTAP TSG101 blk, Rango-impB inh, ClpP mod)
Cc1cc(NC(=S)N(Cc2ccc(Br)cc2)Cc2ccc(C(=O)O)cc2)ccc1Cl	12-LOX inh 45µM (no result: ClpP mod)
Cc1ccc(C2C3=C(CC(C)(C)CC3=O)Nc3n[nH]c(C)c32)cc1 (configuration not stated)	ClpP mod 25µM
CCOC(=O)/C(C)=C1\NC(C)(C)Cc2ccccc21	12-LOX inh 16µM
NC(=O)CSc1nc(-c2cccs2)nc2ccccc12	none (no result: Rango dissoc inh, TDP1 inh, PTAP TSG101 blk, Rango-impB inh, ClpP mod)
O=c1oc2c3c4c(cc2s1)CCCN4CCC3	TDP1 inh 14µM, 12-LOX inh 18µM
CCc1cc(=O)oc2cc(OCC(N)=O)c(Cl)cc12	ClpP mod 32µM
Cc1cccnc1NCC(O)COc1ccccc1 (configuration not stated)	ClpP mod 28µM
CCOC(=O)c1ccc(NC(=O)c2oc3ccc4c(c3c2C)C(=O)CC(C)(CC)O4)cc1 (configuration not stated)	ClpP mod inconclusive (no result: Rango dissoc inh, PTAP TSG101 blk, Rango-impB inh)
COc1ccc(NC(=O)c2cc(-c3ccc(C)o3)nc3ccccc23)cc1OC	12-LOX inh inconclusive, ClpP mod 3.5µM
CC(=O)N1N=C2c3ccccc3CCC2C1c1cccs1 (configuration not stated)	none
CC(=O)Nc1ccc2c(O)cc(S(=O)(=O)O)cc2c1	12-LOX inh inconclusive (no result: TDP1 inh, ClpP mod)
CN(C)c1ccc(C=Nc2ccc(Nc3ccccc3)cc2)cc1	12-LOX inh 7.94µM (no result: Rango dissoc inh, TDP1 inh, PTAP TSG101 blk, Rango-impB inh, ClpP mod)
N#C/C(=C\c1ccccc1)C(=O)Nc1ccccn1	Rango dissoc inh inconclusive, Rango-impB inh inconclusive (no result: TDP1 inh, ClpP mod)
O=C(c1cccc(Cl)c1)N1CCC(C(=O)N2CCN(Cc3ccccc3)CC2)CC1	ClpP mod 28µM
COc1cccc(C2CCCN2Cc2cc(=O)oc3cc(OC)ccc23)c1 (configuration not stated)	12-LOX inh 45µM (no result: Rango dissoc inh, TDP1 inh, PTAP TSG101 blk, Rango-impB inh, ClpP mod)
O=C(/N=C1\NC(=O)C(F)(C(F)(F)F)S1)NC1CCCCC1 (configuration not stated)	12-LOX inh 10µM
Cc1cc(=O)oc2cc(OCC(O)CN3CCc4ccccc4C3)ccc12 (configuration not stated)	Rango-impB inh inconclusive, ClpP mod inconclusive
